Results: ChEMBL document CHEMBL3988442, “University of Dundee, Small-Polar-MMV Screening Library” (2021)
Out of some 69,000 compounds screened, about 1,000 (1.4%) showed an effect of 50% or more. Only a selection was taken, and strong results are over-represented in it overall.

Test system: Leishmania donovani
Experiment: Leishmania intramacrophage assay
Type: functional, organism-based
Parameters: scale not given: in the data most compounds retested in dose-response had high values

**Q.** How did the “Percent Effect” value (30.3 µM, […]) turn out when `Cn1cc(S(=O)(=O)N(Cc2ccc(F)cc2F)C2CC2)cc1C(N)=O` was run?
**A.** The value was 34.27%.

**Q.** With `CNS(=O)(=O)CC1CCCN1C(=O)c1ccc(C)c(C)c1` (stereo not given) as the molecule, how does the “Percent Effect” value (30.3 µM, […]) read?
**A.** The value was -9.061%.

**Q.** How did the “Percent Effect” value (30.3 µM, […]) turn out when `O=c1cc(-c2ccccc2)nc2n1CCCCC2` was run?
**A.** The value was -39.42%.

**Q.** With `COCC(=O)NCc1cc2n(n1)CCCN(CCCC1CCCC1)C2` as the molecule, how does the “Percent Effect” value (30.3 µM, […]) read?
**A.** Its value is 20.98%.

**Q.** How did the “Percent Effect” value (30.3 µM, […]) turn out when `COCC(=O)N1CCC2(CCN(c3cnn(C)c3)C2=O)C1` (stereo not given) was run?
**A.** The value was 13.44%.

**Q.** For `O=C([C@@H]1C[C@@H]2CCN(C3CCOCC3)C[C@@H]2O1)N1CCOCC1`, which “Percent Effect” value (30.3 µM, […]) is on record?
**A.** The value was 9.764%.

**Q.** With `Cc1nn(C)cc1CN(C)C(=O)c1cnccn1` as the molecule, how does the “Percent Effect” value (30.3 µM, […]) read?
**A.** The value was -25.04%.

**Q.** Which “Percent Effect” value (30.3 µM, […]) does the source give for `CCC(=O)NCCNC(=O)c1nn(C)c(C)c1Cl` here?
**A.** The value was -0.8741%.

**Q.** `CCN1CCN(C[C@@H]2CN(c3ncccc3Cl)C[C@@H]2CO)CC1` was tested. Which “Percent Effect” value (30.3 µM, […]) did it give?
**A.** The value was 25.54%.

**Q.** Which “Percent Effect” value (30.3 µM, […]) does the source give for `CCN1CCN(C[C@@H]2CN(c3ncc(Cl)cc3F)C[C@@H]2CO)CC1` here?
**A.** The value was 46.16%.

**Q.** With `CCN1CCN(C[C@@H]2CN(c3ncc(Cl)cc3Cl)C[C@@H]2CO)CC1` as the molecule, how does the “Percent Effect” value (30.3 µM, […]) read?
**A.** Its value is 62.72%.

**Q.** For `O=C(NCCc1nccs1)[C@H](c1ccccc1)n1cnnn1`, which “Percent Effect” value (30.3 µM, […]) is on record?
**A.** The value was 10.58%.

**Q.** Which “Percent Effect” value (30.3 µM, […]) does the source give for `Cc1c[nH]nc1C1CCN(C(=O)C2CCOCC2)C1` (stereo not given) here?
**A.** The value was -3.336%.

**Q.** `CN1CCC(c2n[nH]cc2-c2ccnc(N)c2)C1` (stereo not given) was tested. Which “Percent Effect” value (30.3 µM, […]) did it give?
**A.** The value was 52.81%.

**Q.** `Nc1cc(-c2c[nH]nc2C2CCCCN2C(=O)C2CCCC2)ccn1` (stereo not given) was tested. Which “Percent Effect” value (30.3 µM, […]) did it give?
**A.** Its value is 12.99%.

**Q.** For `Cc1c[nH]nc1C1CCN(C(=O)C2CCCC2)C1` (stereo not given), which “Percent Effect” value (30.3 µM, […]) is on record?
**A.** Its value is -28.74%.

**Q.** How did the “Percent Effect” value (30.3 µM, […]) turn out when `CC(=O)N1CCC(c2n[nH]cc2-c2ccnc(N)c2)C1` (stereo not given) was run?
**A.** Its value is 29.98%.

**Q.** For `CC(C)OCC(=O)N1CCC(c2ncncc2-c2ccnc(N)c2)C1` (stereo not given), which “Percent Effect” value (30.3 µM, […]) is on record?
**A.** The value was -5.314%.

**Q.** Which “Percent Effect” value (30.3 µM, […]) does the source give for `CC(C)CNc1cc(-c2c[nH]nc2C2CCN(C(=O)C3CC3)C2)ccn1` (stereo not given) here?
**A.** Its value is 60.8%.

**Q.** For `CC(C)N1CCC(c2n[nH]cc2-c2ccnc(N)c2)C1` (stereo not given), which “Percent Effect” value (30.3 µM, […]) is on record?
**A.** The value was 28.17%.

**Q.** Which “Percent Effect” value (30.3 µM, […]) does the source give for `CC(C)Nc1cc(-c2c[nH]nc2C2CCN(C(=O)C3CC3)C2)ccn1` (stereo not given) here?
**A.** The value was 49.22%.

**Q.** How did the “Percent Effect” value (30.3 µM, […]) turn out when `CC(C)Nc1cc(-c2c[nH]nc2C2CCN(C(=O)C3CCC3)C2)ccn1` (stereo not given) was run?
**A.** The value was 63.06%.

**Q.** With `CCCNc1cc(-c2c[nH]nc2C2CCN(C(=O)C3CCC3)C2)ccn1` (stereo not given) as the molecule, how does the “Percent Effect” value (30.3 µM, […]) read?
**A.** Its value is 53.3%.

**Q.** For `Nc1cc(-c2c[nH]nc2C2CCN(C(=O)C3CCCC3)C2)ccn1` (stereo not given), which “Percent Effect” value (30.3 µM, […]) is on record?
**A.** Its value is 42.83%.

**Q.** How did the “Percent Effect” value (30.3 µM, […]) turn out when `COCCNC(=O)[C@H]1CN(Cc2cccs2)C[C@H]2OCC[C@@H]12.O=C(O)C(F)(F)F` was run?
**A.** The value was -23.24%.

**Q.** Which “Percent Effect” value (30.3 µM, […]) does the source give for `Cn1cc(-c2cc(C(F)(F)F)nn2CCC#N)cn1` here?
**A.** The value was -0.6212%.

**Q.** How did the “Percent Effect” value (30.3 µM, […]) turn out when `CCCn1nccc1-c1nccnc1CC1CCN(C(C)=O)CC1` was run?
**A.** Its value is -24.99%.

**Q.** How did the “Percent Effect” value (30 µM, 30.03 µM) turn out when `NCCn1nc(C2CCN(C(=O)CC3CCCCC3)C2)c2nccnc21` (stereo not given) was run?
**A.** The value was -5.021%.

**Q.** With `Nc1ccc(C(=O)N2C[C@@H]3CC[C@H](C2)N(Cc2ccccc2)C3)cn1` as the molecule, how does the “Percent Effect” value (30.3 µM, […]) read?
**A.** Its value is 19.02%.

**Q.** Which “Percent Effect” value (30.3 µM, […]) does the source give for `COC1COC2(CCN(CC3CC3)CC2)C1.O=C(O)C(F)(F)F` (stereo not given) here?
**A.** The value was 18.41%.

**Q.** How did the “Percent Effect” value (30.3 µM, […]) turn out when `COCCC(=O)N1C[C@@H](c2ccc(F)c(F)c2)[C@@]2(CCCC(=O)N2)C1` was run?
**A.** Its value is 28.03%.

**Q.** `COC(=O)N1CCCC(C(=O)NCCc2c[nH]c3cc(C)ccc23)C1` (stereo not given) was tested. Which “Percent Effect” value (30.3 µM, […]) did it give?
**A.** Its value is 6.757%.

**Q.** `Cc1ccc(C2CSCCN2C(=O)c2ccc(C(N)=O)cc2)o1` (stereo not given) was tested. Which “Percent Effect” value (30 µM, 30.03 µM) did it give?
**A.** Its value is 7.343%.

**Q.** For `Cc1nccnc1N1C[C@H](NC(=O)CNS(C)(=O)=O)[C@@H](C2CC2)C1`, which “Percent Effect” value (30.3 µM, […]) is on record?
**A.** Its value is 8.886%.

**Q.** `Cn1nc(C(=O)N2CCOCC2)c2c1CN(CC1CC1)C2.O=C(O)C(F)(F)F.O=C(O)C(F)(F)F` was tested. Which “Percent Effect” value (30.3 µM, […]) did it give?
**A.** Its value is 55.32%.

**Q.** For `Cn1nc(C(=O)N2CCCC2)c2c1CN(CC1CCOCC1)C2`, which “Percent Effect” value (30.3 µM, […]) is on record?
**A.** Its value is -0.9877%.

**Q.** How did the “Percent Effect” value (30.3 µM, […]) turn out when `Cn1nc(C(=O)N2CCOCC2)c2c1CN(CC1CCC1)C2` was run?
**A.** The value was 23.43%.

**Q.** With `CC(C)(C)C(=O)NCCC(=O)NC(C)(C)c1ccc2c(c1)OCO2` as the molecule, how does the “Percent Effect” value (30.3 µM, […]) read?
**A.** The value was 2.237%.

**Q.** For `Cc1cnc(N2CCc3onc(COc4cccnc4)c3C2)nc1`, which “Percent Effect” value (30.3 µM, […]) is on record?
**A.** The value was 77.52%.

**Q.** Which “Percent Effect” value (30.3 µM, […]) does the source give for `O=C(N1CCCC1)N1CCc2onc(COc3cccnc3)c2C1.O=C(O)C(F)(F)F` here?
**A.** The value was 0.9186%.

**Q.** How did the “Percent Effect” value (30 µM, 30.03 µM) turn out when `c1cncc(OCc2noc3c2CN(Cc2ccoc2)CC3)c1` was run?
**A.** The value was 10.86%.

**Q.** `CNS(=O)(=O)Cc1ccc(CNC(=O)c2cccc(C)n2)cc1` was tested. Which “Percent Effect” value (30 µM, 30.03 µM) did it give?
**A.** The value was 36.89%.

**Q.** Which “Percent Effect” value (30.3 µM, […]) does the source give for `Cc1cc2c(cc1NC(=O)NC(C)(C)C)OCO2` here?
**A.** The value was -22.07%.

**Q.** With `Cc1nnc(CN(CCc2ccccc2)C2CCN(C)CC2)s1` as the molecule, how does the “Percent Effect” value (30.3 µM, […]) read?
**A.** The value was 1.604%.

**Q.** With `NCCn1nc(C2CCN(Cc3ccc(Cl)c(Cl)c3)C2)c2nccnc21` (stereo not given) as the molecule, how does the “Percent Effect” value (30 µM, 30.03 µM) read?
**A.** Its value is 52.46%.

**Q.** With `NCCn1nc(C2CCN(Cc3ccccc3Cl)C2)c2nccnc21` (stereo not given) as the molecule, how does the “Percent Effect” value (30.3 µM, […]) read?
**A.** The value was 9.93%.

**Q.** With `NCCn1nc(C2CCN(Cc3ccccc3)C2)c2nccnc21` (stereo not given) as the molecule, how does the “Percent Effect” value (30.3 µM, […]) read?
**A.** The value was 5.976%.

**Q.** With `Clc1cccc2c3c([nH]c12)CCN(Cc1cc2n(n1)CCNC2)C3` as the molecule, how does the “Percent Effect” value (30.3 µM, […]) read?
**A.** Its value is 28.65%.

**Q.** Which “Percent Effect” value (30.3 µM, […]) does the source give for `c1ccc2c3c([nH]c2c1)CN(Cc1cc2n(n1)CCNC2)CC3` here?
**A.** Its value is 19.37%.

**Q.** `Clc1cccc2c3c([nH]c12)CCN(Cc1cc2n(n1)CCCNC2)C3` was tested. Which “Percent Effect” value (30.3 µM, […]) did it give?
**A.** The value was 94.36%.
